Among the data in the supplement of paper PMC5919970 are fractional viability values, retold here.

The test system of this assay is TYKNU. The experiment in a line: fractional viability relative to vehicle; TYKNU is a high-grade serous ovarian cancer line; higher = less growth inhibition. Conditions: 72 h, genotype: OPA1 knockout (sgOPA1 #2). The method in brief:
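TYKNU control cells or lentiCRISPRv2 knockout derivatives were seeded at 500 cells per well into drug-stamped 384-well plates holding a ~2100-compound library at 2 or 10 μM, in duplicate. Cells were grown at 37 °C in 5% CO2 in RPMI 1640 with 10% FBS, and drug treatment lasted 72 h. Viability was read by Cell Titer Glo luminescence. Duplicate treatment wells were averaged and normalised to duplicate control wells from the same plate position.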

Structures are written as SMILES. Where a name gives a salt, the structure may show the parent alone. In all, about 2,000 compounds were measured (“fractional viability relative to vehicle”: median about 0.92, lowest 2% from about 0.11 on). This is one part of a sample in which the lowest values are shown more often than they occur.

`[O-][n+]1ccccc1[S-].[O-][n+]1ccccc1[S-].[Zn+2]` [Zinc Pyrithione] registered a fractional viability (2uM) of 0.0671 and a fractional viability (10uM) of 0.0336.
Regarding `C1=C2CCCN[C@H]2[C@@H]2C[C@H]1[C@H]1CCCCN1C2` [Aloperine], the fractional viability is, setting by setting: (2uM) 1.02; (10uM) 0.89.
Take `O=[N+]([O-])/C=C/c1ccc2c(c1)OCO2`: the fractional viability is, setting by setting: (2uM) 0.477; (10uM) 0.113.
Taken in the same sequence, the figures for `CCN1CCN(C(=O)Cc2ccc(Nc3ncc(F)c(Nc4ccc(C(=O)Nc5ccccc5Cl)cc4)n3)cc2)CC1` [Aurora A Inhibitor I] were 1.03 and 0.0801.
`O=C(O[C@H]1C[N+]2(CCCOc3ccccc3)CCC1CC2)C(O)(c1cccs1)c1cccs1` [Aclidinium Bromide] registered a fractional viability (2uM) of 0.952 and a fractional viability (10uM) of 0.927.
In the same order, the values of `O=C(Oc1ccc([N+](=O)[O-])cc1)N1CCC(C(O)(c2ccc3c(c2)OCO3)c2ccc3c(c2)OCO3)CC1` are 0.994 and 0.739.
`COc1cc(OC)c(OC)cc1C=O` [Asaraldehyde]: the fractional viability was 1.16 (2uM) and 1.15 (10uM).
In the same order, the values of `C[C@H]1CNCCc2ccc(Cl)cc21` [Lorcaserin HCl] are 1.04 and 1.02.
For `CC(=O)Nc1ccc(OC[C@](C)(O)C(=O)Nc2ccc([N+](=O)[O-])c(C(F)(F)F)c2)cc1` [Andarine], the fractional viability was 1.18 (2uM) and 1.18 (10uM).
For `CC1=C(O)C(=O)C=C2C1=CC=C1[C@@]2(C)CC[C@@]2(C)[C@@H]3C[C@](C)(C(=O)O)CC[C@]3(C)CC[C@]12C` [Celastrol], the fractional viability turned out to be 0.123 (2uM) and 0.0841 (10uM).
Turning to `Cc1sc2c(c1C)C(c1ccc(Cl)cc1)=N[C@@H](CC(=O)Nc1ccc(O)cc1)c1nnc(C)n1-2`, the fractional viability is, setting by setting: (2uM) 0.634; (10uM) 0.619.
Regarding `CN1CCN(c2nc3ccccc3nc2Cl)CC1`, the fractional viability runs as follows: (2uM) 1.15; (10uM) 0.988.
As to `c1cc2c(cc1[C@H]1OC[C@H]3[C@@H]1CO[C@@H]3c1ccc3c(c1)OCO3)OCO2` [Sesamin], the fractional viability is, setting by setting: (2uM) 1.06; (10uM) 0.894.
For the molecule `O=C1CC[C@@]2(O)[C@H]3Cc4ccc(O)c5c4[C@@]2(CCN3CC2CC2)[C@H]1O5` [Naltrexone HCl], the fractional viability by setting is: (2uM) 1.07; (10uM) 1.12.
Consider `Nc1nc(N)nc(NC2CC2)n1` [Cyromazine], for which the fractional viability by setting is: (2uM) 1.01; (10uM) 0.994.
For `CC(=O)O[C@H]1C[C@@H]2CC[C@@H]3[C@H](CC[C@@]4(C)[C@H]3C[C@H]([N+]3(C)CCCCC3)[C@@H]4OC(C)=O)[C@@]2(C)C[C@@H]1[N+]1(C)CCCCC1` [Pancuronium dibromide], the fractional viability by setting is: (2uM) 1; (10uM) 0.976.
In the case of `CN1c2ccccc2C(NCCCCCCC(=O)O)c2ccc(Cl)cc2S1(=O)=O` (stereo not given) [Tianeptine sodium], the fractional viability by setting is: (2uM) 1.15; (10uM) 1.02.
For the molecule `COc1ccc(C(CN(C)C)C2(O)CCCCC2)cc1` (stereo not given) [Venlafaxine], the fractional viability is, setting by setting: (2uM) 1.21; (10uM) 1.
`CCOc1ccccc1-n1c(C(C)N2CCN(C(=O)COc3ccc(Cl)cc3)CC2)nc2ccccc2c1=O` (stereo not given) [Erastin] had a fractional viability (2uM) of 0.45 and a fractional viability (10uM) of 0.0976.
Consider `C=CC[C@]1(O)CC[C@H]2[C@@H]3CCC4=CC(=O)CCC4=C3C=C[C@@]21C` [Altrenogest], for which the fractional viability amounted to 0.97 (2uM) and 0.84 (10uM).
Consider `C=CCN1CC[C@]23c4c5ccc(O)c4O[C@H]2C(=O)CC[C@@]3(O)[C@H]1C5` [Naloxone HCl], for which the fractional viability runs as follows: (2uM) 0.816; (10uM) 0.957.
Take `CN1[C@@H]2CC(O)C[C@H]1[C@@H]1O[C@@H]12` (stereo not given in full) [Scopine]: the fractional viability by setting is: (2uM) 0.96; (10uM) 0.768.
In the same order, the values of `CCCN1CCO[C@@H]2c3cc(O)ccc3OC[C@H]21` are 0.95 and 1.01.
In the case of `CC(C)NCC(O)c1ccccc1Cl` (stereo not given) [Clorprenaline HCl], the fractional viability (2uM) was determined as 0.911 and the fractional viability (10uM) is 0.968.
In the same order, the values of `COC[C@H]1OC(=O)c2coc3c2[C@@]1(C)C1=C(C3=O)[C@@H]2CCC(=O)[C@@]2(C)C[C@H]1OC(C)=O` [Wortmannin] are 0.744 and 0.149.
With `CC[C@@H]1/C=C/C=C/C[C@H](C)[C@H](O)[C@](C)(O)C(=O)[C@H](C)[C@@H](O)[C@H](C)C(=O)[C@H](C)[C@@H](O)[C@H](C)/C=C/C(=O)O[C@H]2[C@@H](C)[C@@H](CC1)O[C@@]1(CC[C@@H](C)[C@@H](C[C@H](C)O)O1)[C@@H]2C` [Oligomycin A], the fractional viability runs as follows: (2uM) 1.01; (10uM) 0.871.
In the same order, the values of `CC(C)=CCC[C@]1(C)C=Cc2c(O)c3c(c(CC=C(C)C)c2O1)O[C@]12C(=C[C@@H]4C[C@H]1C(C)(C)O[C@@]2(C/C=C(/C)C(=O)O)C4=O)C3=O` [Gambogic Acid] are 0.0971 and 0.0282.
For the molecule `C[C@]12N[C@H](Cc3ccccc31)c1ccccc12` [MK-801 (Dizocilpine)], the fractional viability reads like this: (2uM) 1.04; (10uM) 0.956.
With `CCCN1C[C@H](CSC)C[C@@H]2c3cccc4[nH]cc(c34)C[C@H]21` [Pergolide mesylate], the fractional viability is, setting by setting: (2uM) 0.978; (10uM) 0.96.
As to `CCNC(=O)C[C@@H]1N=C(c2ccc(Cl)cc2)c2cc(OC)ccc2-n2c(C)nnc21`, the fractional viability is 0.715 (2uM) and 0.794 (10uM).
Taken in the same sequence, the figures for `Cc1cccc(C)c1NC1=NCCCS1` [Xylazine HCl] were 0.823 and 0.79.
With `CN1CCC(c2c[nH]c3ccc(O)cc23)CC1`, the fractional viability came out at 0.838 (2uM) and 0.922 (10uM).
Taken in the same sequence, the figures for `CC1(C)CC(O)CC(C)(C)N1[O]` [Tempol] were 0.982 and 1.06.
Taken in the same sequence, the figures for `CN1[C@@H]2C[C@@H](OC(=O)[C@H](CO)c3ccccc3)C[C@H]1[C@@H]1O[C@@H]12` [Scopolamine HBr] were 1.29 and 0.892.
As to `C[C@H]1CCC/C=C/[C@@H]2C[C@H](O)C[C@H]2[C@H](O)/C=C/C(=O)O1` [Brefeldin A], the fractional viability was 0.269 (2uM) and 0.277 (10uM).
Regarding `CN[C@@H]1C[C@H]2O[C@@](C)([C@@H]1OC)n1c3ccccc3c3c4c(c5c6ccccc6n2c5c31)C(=O)NC4` [Staurosporine], the fractional viability (2uM) came to 0.264 and the fractional viability (10uM) was found to be 0.0922.
Regarding `Cn1c(CCCC(=O)O)nc2cc(N(CCCl)CCCl)ccc21` [Bendamustine HCl], the fractional viability reads like this: (2uM) 1.1; (10uM) 1.11.
In the case of `C[C@@H]1CC[C@@]2(OC1)O[C@H]1C[C@H]3[C@@H]4CC=C5C[C@@H](O[C@@H]6O[C@H](CO)[C@@H](O[C@@H]7O[C@@H](C)[C@H](O)[C@@H](O)[C@H]7O)[C@H](O)[C@H]6O[C@@H]6O[C@@H](C)[C@H](O)[C@@H](O)[C@H]6O)CC[C@]5(C)[C@H]4CC[C@]3(C)[C@H]1[C@@H]2C` [Dioscin], the fractional viability is, setting by setting: (2uM) 0.289; (10uM) 0.0918.
As to `C[N+]1(C)[C@@H]2C[C@@H](OC(=O)[C@H](CO)c3ccccc3)C[C@H]1[C@@H]1O[C@@H]12` [Methscopolamine], the fractional viability is, setting by setting: (2uM) 0.982; (10uM) 0.966.
`Cc1cc(SCc2sc(-c3ccc(C(F)(F)F)c(F)c3)nc2C)ccc1OCC(=O)O`: the fractional viability is, setting by setting: (2uM) 0.824; (10uM) 0.75.
